# In the library only some 7.6% were active in any assay of this set; here they are far more common.
# p53 reactivator – re-activators of mutant p53; H1299 p53-A138V BP100-luciferase reporter, luminescence, 24 h; Potency, µM (highest dose often 92.2 µM), inactives show at the highest dose activity change, positive = activation, most hits filed as activators; actives 0.063% (n = 320,000); AID 504706; note: potency is the fitted concentration of half-maximal effect; % of control where 0% means no effect; nearly all actives have a fitted effect of over 45% in size
#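 H1299 (p53-null), stable ts p53-A138V + BP100-Luc; 1000 cells/well, Opti-MEM/10% FBS; cpd 4 pt, 1:5; 24 h, 37 deg C, 5% CO2; detection reagent 10 min RT; luminescence.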
# Giardia kill – Giardia lamblia killing; actives 0.15% (n = 340,000); activity change, % at 7.66 µM, hits read low; Giardia lamblia trophozoite viability; in the data active = activity change below about -80%; inconclusive = between about -30% and that limit;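 note: parasites exposed to compound for two days anaerobically before the ATP read; % is set by controls: 0 for no effect and ±100 for the full control effect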
#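 Killing of trophozoites was scored by loss of ATP luminescence after a 48 hrs anaerobic exposure to compounds at 37 deg C, using 100 cells per well.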
# RORg inh – inhibitors of mouse ROR gamma transcriptional activity; Drosophila S2 Gal4-RORgamma UAS-luciferase reporter, 20 h; Potency, µM (highest dose often 53.6 µM), for the others: top-dose activity change, negative = inhibition, most hits filed as inhibitors; actives 5.4% (n = 310,000); note: potency is the fitted concentration of half-maximal effect; % is set by controls: 0 for no effect and ±100 for the full control effect; nearly all actives have a fitted effect of over 60% in size
# Target sequence (P51450 whole entry, looked up, the tested form may be a part): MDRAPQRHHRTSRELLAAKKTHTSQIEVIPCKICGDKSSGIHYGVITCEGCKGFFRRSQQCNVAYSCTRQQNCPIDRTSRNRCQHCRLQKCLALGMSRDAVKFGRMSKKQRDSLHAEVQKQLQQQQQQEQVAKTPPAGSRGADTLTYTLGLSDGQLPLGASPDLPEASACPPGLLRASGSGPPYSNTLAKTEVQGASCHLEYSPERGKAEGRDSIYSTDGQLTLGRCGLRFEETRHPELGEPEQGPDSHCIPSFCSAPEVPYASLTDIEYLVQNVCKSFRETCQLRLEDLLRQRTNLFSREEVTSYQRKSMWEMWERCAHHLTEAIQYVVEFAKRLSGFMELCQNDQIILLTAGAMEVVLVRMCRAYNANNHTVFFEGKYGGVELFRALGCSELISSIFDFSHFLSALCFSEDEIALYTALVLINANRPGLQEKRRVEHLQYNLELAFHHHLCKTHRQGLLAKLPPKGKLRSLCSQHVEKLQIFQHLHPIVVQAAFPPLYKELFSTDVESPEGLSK
#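 Stable Schneider cell line, Gal4 DNA-binding domain fused to ROR gamma, UAS-luciferase. Cmpd 1 hr RT → CuSO4 700 uM final → 20 hr RT → luciferase reagent 10 min → luminescence.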
# BRCA1 expr act – activators of BRCA1 expression; Potency, µM (top dose mostly 46.1 µM), for inactives: at the highest dose activation, usual class: activators; actives 1.1% (n = 380,000); AID 624202; MCF7-BRCA1-FFLuc reporter, luminescence, 48 h; response scale: scaled: vehicle 0%, 10 µM genistein 100%; note: potency is the fitted concentration of half-maximal effect; nearly all actives have a fitted effect of over 80% in size
#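 MCF7-BRCA1-FFLuc cells, 2000/well in phenol-red-free MEM, attached 2 h then treated 48 h at 37 C. Luciferase luminescence read 15 min after reagent; normalized to genistein maximum activation (10microM) and DMSO, concentration-response fitted.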
# Gal4-VP16 FLuc – counter-screen for ROR gamma inhibitors: Gal4-VP16 reporter. Drosophila S2 Gal4-VP16 UAS-luciferase, luminescence, 20 h. Potency, µM (top dose mostly 53.6 µM), for inactives: at the top dose activity, negative = inhibition, usual class: inhibitors. actives 3.5% (n = 310,000);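 note: Gal4-VP16 expression switched on by copper sulfate through the metallothionein promoter; potency is the fitted concentration of half-maximal effect; % is set by controls: 0 for no effect and ±100 for the full control effect; nearly all actives have a fitted effect of over 50% in size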
# ELG1 DNA repair – blocks ELG1-dependent DNA repair in HEK293T cells; HEK293T ELG1-luciferase reporter, luminescence, 16 h; DNA damage induced by 5-fluorouridine; AID 504467; actives 2.3% (n = 330,000); Potency, µM (highest dose often 46.1 µM), for the others: at the top dose activity change, negative = inhibition, usual class: inhibitors; note: potency is the fitted concentration of half-maximal effect; % is set by controls: 0 for no effect and ±100 for the full control effect; nearly all actives have a fitted effect of over 55% in size
#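 5-Fluorouridine DNA damage + compound/DMSO, 2,000 cells/well, 16 h, 37 °C/5% CO2. ONE-Glo, 30 min RT, luminescence. Readout = decrease in reporter signal.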
# * hit, by the source's call; ? = inconclusive; nt = not tested or not shown; [ ] = another dose, or the depositor's remark. Unless noted, calls come from the whole dose curve; as a rule, active = well fitted curve in the direction sought with a large enough effect; inconclusive = small, poorly fitted or top-dose-only effect, or another doubt; inactive = no such curve, though single readings can be large; an effect the other way counts as inactive or inconclusive.
SMILES,p53 reactivator,Giardia kill,RORg inh,BRCA1 expr act,Gal4-VP16 FLuc,ELG1 DNA repair
COc1ccc(NC(=O)CSc2nc(SC)ns2)cc1,?,-7.9,0.8%,4.47µM*,27.0%,?
Oc1c(CN2CCCCC2)cc(Br)c2cccnc12,-13.8%,7.1,3.98µM*,-70.2%,1µM*,?
CCC(=O)Nc1ccc2oc(-c3cccc(C)c3)nc2c1,0.8%,?,0.794µM*,38.0%,2.24µM*,?
Cc1cc(NC(=O)Nc2cccc(Cl)c2)n(-c2ccccc2)n1,-6.7%,-5.6,6.1%,-6.4%,1.1%,0.2%
CC(C)C(=O)Nc1ccc(-c2csc(-c3ccccc3)n2)cc1,12.3%,-12.0,15.7%,5.01µM*,13.2%,?
Cc1nc2ccc(NC(=O)c3ccc(=O)[nH]c3)cc2s1,-1.8%,-3.9,-20.4%,-24.6%,-6.9%,?
CCOC(=O)C1=c2/c(=C/c3ccccc3OC)c(N)c(C#N)n2C(=O)C(c2ccccc2OC)S1 (stereo not drawn),4.5%,nt,1.1%,nt,0.7%,?
O=C(NNC(=S)NC(=O)c1ccccc1)c1cccnc1,19.9%,-6.9,?,-21.5%,?,-4.9%
CC(=O)Nc1ccc(C(=O)CSc2nnc(Cn3nnc4ccccc43)n2C)cc1,1.5%,-14.0,-12.7%,12.2%,8.1%,3.9%
Cc1ccc(Cl)cc1NC(=S)N(Cc1cccs1)C1CCCC1,0.5%,1.5,17.8µM*,-28.5%,?,-1.2%
COc1cc(NC(=S)NCc2cccnc2)c(OC)cc1Cl,-5.2%,20.0,-10.6%,-19.2%,-5.6%,?
CCCOc1ccc(CCc2n[nH]c(=S)n2Cc2ccccc2)cc1,-0.9%,-6.2,2µM*,-23.0%,1.26µM*,-8.0%
CCCC[C@@H]1CNC(=S)N1CC1CCCCC1,-2.4%,8.1,1.41µM*,-5.0%,6.31µM*,-2.8%
Cc1cc(C)cc(NS(=O)(=O)c2ccc3[nH]cc(C(=O)NCc4ccco4)c(=O)c3c2)c1,-9.6%,6.9,0.0%,-71.0%,-2.0%,10.3µM*
CCOc1c2ccc(C(=O)NCC34CC5CC(CC(C5)C3)C4)cc2nn1CC,-5.0%,-16.0,?,-23.2%,11.2µM*,7.0%
NS(=O)(=O)c1ccc(CCNC(=O)CN2CCCCC2)cc1,1.5%,6.5,-41.1%,-26.6%,1.7%,8.0%
CCN(Cc1cc2ccc(C)cc2[nH]c1=O)C(=O)c1ccncc1,-8.0%,nt,-25.1%,nt,-7.7%,10µM*
CCn1nc2cc(C(=O)NCC34CC5CC(CC(C5)C3)C4)ccc2c1OC,-3.1%,-19.1,7.08µM*,-4.8%,?,5.1%
CCOC(=O)c1sc2nc(Cc3ccc(Cl)cc3)[nH]c(=S)c2c1C,0.8%,-19.2,2.82µM*,19.6%,?,-8.6%
Oc1c(N=NC(=S)Nc2ccccc2F)c2ccccc2n1Cc1ccccc1,0.9%,8.7,2.82µM*,-48.7%,3.55µM*,8.2µM*
COc1ccc(NC(=O)c2cc(-c3ccccc3Cl)on2)cc1OC,nt,0.6,5.4%,0.5%,-7.1%,?
COCCn1c(-c2ccccc2F)n[nH]c1=S,2.1%,23.4,7.7%,-2.0%,-1.5%,7.9%
CC(/C=N/n1cnnc1)=C\c1ccccc1,nt,7.0,24.6%,5.1%,-5.2%,nt
CCOc1ccc(C(=O)N2CCN(Cc3cc(=O)n4nc(-c5cccc(OC)c5)sc4n3)CC2)cc1,nt,nt,nt,-16.9%,nt,nt
COc1cc(NC(=S)NCC2CCCO2)c(OC)cc1Cl (stereo not drawn),-3.7%,-18.2,10µM*,38.5%,17.8µM*,-10.1%
SMILES,p53 reactivator,Giardia kill,RORg inh,BRCA1 expr act,Gal4-VP16 FLuc,ELG1 DNA repair
CCCC(=O)NC(c1ccco1)c1cc([N+](=O)[O-])c2cccnc2c1O (stereo not drawn),1.0%,?,5.62µM*,-78.2%,5.01µM*,20.6µM*
C=CCn1cc(C(=O)NCCOC)c(=O)c2cc(S(=O)(=O)N3CCCCCC3)ccc21,-5.3%,-6.4,-0.6%,-22.2%,1.0%,?
C=CCn1c(C)cc(C(=O)COC(=O)[C@@H](NC(=O)c2ccccc2Cl)C(C)C)c1C,8.7%,?,14.1µM*,33.2%,12.6µM*,?
Nc1nc2c(ncn2-c2ccccc2)c(=O)[nH]1,nt,24.8,nt,6.1%,nt,nt
Brc1ccc(CNc2nc3ccccc3n2CCN2CCCCC2)cc1,-1.1%,-83.4*,?,-42.9%,-22.5%,-3.4%
CC(C)CCOCC(O)CCC(=O)NNC(=S)Nc1ccccc1 (stereo not drawn),6.8%,2.3,11.2µM*,7.7%,?,?
Cc1c(Cl)cccc1NC(=S)N(CCCN1CCOCC1)Cc1cccs1,-7.0%,-1.4,10µM*,-31.9%,?,-1.2%
Cc1ccccc1NC(NC(=O)OCCn1c([N+](=O)[O-])cnc1C)C(Cl)(Cl)Cl (stereo not drawn),-0.7%,-82.3*,?,9.0%,-24.9%,8.6%
Cc1ccnn1CC(=O)N/N=C/c1cn[nH]c1-c1ccc(F)cc1,1.4%,8.9,14.1µM*,-16.3%,?,?
Cc1ccc2oc3c(c(=O)c2c1)C(c1cccc(O)c1)N(CCCN1CCOCC1)C3=O (stereo not drawn),nt,nt,nt,-41.3%,nt,nt
COc1ccc(-c2cnnc(N/N=C/c3ccc(O)c(OC)c3)n2)cc1,?,5.5,-10.9%,-6.1%,-12.4%,20.6µM*
Cc1ccc(N(C(=O)c2ccccn2)C(C(=O)NC2CCCCC2)c2ccncc2)cc1 (stereo not drawn),14.9%,-20.1,5.8%,4.3%,-1.4%,?
Cc1ccc(N=Cc2c(O)ccc3ccccc23)cc1F,7.1%,-11.4,5.01µM*,-28.7%,?,?
CCOc1ccc2nc(N/C(N)=N/S(C)(=O)=O)nc(C)c2c1,-1.9%,-10.9,4.5%,?,5.9%,?
CCOC(=O)C1(Cc2cccc(OC)c2)CCN(Cc2cccnc2)CC1,4.4%,-6.1,11.2µM*,0.0%,-17.6%,?
CCc1ccc(C(=O)N2CCC(c3nc4ccccc4s3)CC2)cc1,-5.6%,-12.1,-16.2%,-17.2%,-3.7%,27.3%
CCCCNS(=O)(=O)c1ccc2nc(SCC(=O)Nc3sccc3C#N)[nH]c2c1,-6.4%,2.7,4.5%,-74.3%,12.6µM*,16.4µM*
C=CCn1c(=O)c2ccccc2n2c(=S)[nH]nc12,0.8%,-18.2,-29.2%,-26.0%,-6.2%,-4.7%
CCOC(=O)N1CCC(NC(=O)c2cccs2)CC1,-5.8%,12.8,17.5%,-0.2%,6.7%,13.9%
O=C(N/N=C\c1ccc2c(c1)OCO2)c1ccc(Cn2cc(Br)c([N+](=O)[O-])n2)o1,6.6%,-4.0,19.3%,0.0%,0.6%,-2.8%
